This is a sample that favours compounds with a hit; in the whole collection about 5.1% have one here.
GRIN3A LBD mod: modulates the human NR3A ligand-binding domain. Tm shift relative to glycine control, % at 25 µM. hit rate 2.5% among 340,000. AID 1259313. NR3A LBD differential scanning fluorimetry, Tm shift; 0% = protein alone, 100% = glycine-bound protein;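 active = melting temperature shift of at least 10% of the positive control shift, at one fixed dose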
CRFBP-R2 agonist: CRF-BP/CRF-R2 complex agonism | HEK293 CRF-R2/CRF-BP, calcium dye fluorescence (FLIPR); percent of saturating CRF peptide response | activation, % at 13.2 µM | hit rate 0.46% among 350,000;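 active = activation of at least 50%, plus an integration ratio under a set limit after plate pattern correction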;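 also: plate controls were neutral control wells without compound for no effect and CRF at EC100 for full effect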
CRFBP-R2 block: antagonists of CRF-binding protein/CRF-R2 receptor complex | HEK293 CRF-R2/CRF-BP, CRF-induced calcium fluorescence | inhibition, % at 11.8 µM | hit rate 0.59% among 350,000;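 active = inhibition of the ligand-induced calcium signal above about 50% at the single tested concentration, limit read from the data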
MPTP block: permeability transition pore inhibition. hit rate 1.4% among 360,000. AID 602449. inhibition, % at 10 µM. isolated mouse mitochondria, Ca2+ swelling absorbance, 30 min;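 active = inhibition of 50% or more, scaled per plate between neutral and stimulator controls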;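 also: 0% = DMSO wells given calcium and 100% = 1 mM EGTA wells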
ANO1 block: inhibitors of mouse TMEM16A calcium-activated chloride channel | Q8BHY3 | HEK293 TMEM16A/YFP iodide influx fluorescence, ionomycin | normalized B-score (activity score, 25-100; higher = stronger inhibition) at 10 µM | hit rate 1.2% among 310,000 | AID 588511;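 active = ratio plate-corrected score three or more library SD toward inhibition, starting fluorescence score within five deviations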;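 also: score derived from kinetic fluorescence span divided by baseline fluorescence per well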
Target sequence (Q8BHY3 whole entry, looked up): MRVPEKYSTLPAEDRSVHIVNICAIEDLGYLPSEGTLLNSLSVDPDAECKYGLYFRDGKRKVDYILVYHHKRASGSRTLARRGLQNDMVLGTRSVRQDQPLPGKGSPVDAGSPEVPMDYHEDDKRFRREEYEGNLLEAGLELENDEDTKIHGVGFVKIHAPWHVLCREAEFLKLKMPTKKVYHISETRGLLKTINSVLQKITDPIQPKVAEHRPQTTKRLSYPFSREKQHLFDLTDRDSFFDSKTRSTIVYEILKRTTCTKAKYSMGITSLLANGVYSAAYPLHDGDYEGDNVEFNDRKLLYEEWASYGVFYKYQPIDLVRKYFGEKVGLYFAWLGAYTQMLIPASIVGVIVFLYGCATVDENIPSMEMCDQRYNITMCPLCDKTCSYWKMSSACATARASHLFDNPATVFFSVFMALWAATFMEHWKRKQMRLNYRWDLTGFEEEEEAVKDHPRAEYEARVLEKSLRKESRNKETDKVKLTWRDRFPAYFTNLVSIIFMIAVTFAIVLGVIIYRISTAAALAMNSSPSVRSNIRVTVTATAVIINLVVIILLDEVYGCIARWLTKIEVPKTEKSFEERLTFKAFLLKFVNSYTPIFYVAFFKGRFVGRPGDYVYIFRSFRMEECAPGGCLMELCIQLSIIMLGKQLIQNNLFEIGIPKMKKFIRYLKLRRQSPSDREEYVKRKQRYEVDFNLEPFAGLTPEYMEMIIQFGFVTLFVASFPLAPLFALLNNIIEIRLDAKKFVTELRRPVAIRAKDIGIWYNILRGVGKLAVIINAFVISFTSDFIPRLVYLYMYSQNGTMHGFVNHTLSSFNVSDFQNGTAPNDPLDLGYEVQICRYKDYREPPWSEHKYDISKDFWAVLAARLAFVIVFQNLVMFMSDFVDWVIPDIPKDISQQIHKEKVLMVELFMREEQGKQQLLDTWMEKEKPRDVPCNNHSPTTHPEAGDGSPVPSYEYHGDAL
ANO1 activ: mouse TMEM16A channel activation, primary screen | Q8BHY3 | HEK293 TMEM16A/YFP-H148Q/I152L, iodide quench fluorescence; hits give low values | B-score at 10 µM | hit rate 0.3% among 340,000;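 active = fluorescence-ratio B-score plate-corrected deviation score at least 3 library SD below zero, with starting fluorescence score within 5 deviations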;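 also: channel opened by trigger with iodide after compound preincubation; score built on the fluorescence ratio of max minus min over baseline; more negative score means more quench and so TMEM16A activation or potentiation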
* hit, by the source's call.

Results for CCOc1cccc(-c2c(C(=O)N/N=C/c3ccc(C)s3)nnn2-c2nonc2N)c1 ?
GRIN3A LBD mod: 21*; CRFBP-R2 agonist: 5; CRFBP-R2 block: -66; MPTP block: 1; ANO1 block: inactive; ANO1 activ: inactive

How did Cn1cccc1-c1nc2ccc(NC(=O)c3cccs3)cc2[nH]1 do in these assays?
GRIN3A LBD mod: 16*; CRFBP-R2 agonist: 0; CRFBP-R2 block: -20; MPTP block: 6; ANO1 block: inactive; ANO1 activ: inactive

What do the screens show for `Oc1ccc(/C(Cc2ccc3ccccc3n2)=N\Nc2ccccc2)c(O)c1`?
GRIN3A LBD mod: -3; CRFBP-R2 agonist: 0; CRFBP-R2 block: 5; MPTP block: 2; ANO1 block: inactive; ANO1 activ: inactive

Results for COc1ccc(C(c2nnnn2CS(=O)(=O)c2ccc(C)cc2)N2CCN(c3ncccn3)CC2)cc1 (configuration not stated) ?
GRIN3A LBD mod: 0; CRFBP-R2 agonist: 3; CRFBP-R2 block: -22; MPTP block: 1; ANO1 block: inactive; ANO1 activ: inactive

What do the screens show for `CCOc1ccc(C(=O)NC(=S)Nc2ccc(NC(=O)CC)cc2)cc1[N+](=O)[O-]`?
GRIN3A LBD mod: 8; CRFBP-R2 agonist: 1; CRFBP-R2 block: -79; MPTP block: 1; ANO1 block: inactive; ANO1 activ: inactive

What do the screens show for `CCOc1ccc(CN(C)C(=O)c2cc(S(=O)(=O)N3CCCC3)ccc2C)cc1`?
GRIN3A LBD mod: 0; CRFBP-R2 agonist: -1; CRFBP-R2 block: -3; MPTP block: -1; ANO1 activ: inactive

How did CNc1nc(Cl)c(SC)c(NCc2cccc(OC)c2)n1 do in these assays?
GRIN3A LBD mod: 17*; CRFBP-R2 agonist: 0; CRFBP-R2 block: 2; MPTP block: 2; ANO1 block: inactive; ANO1 activ: inactive

Results for CC(=O)Nc1nc(S(=O)(=O)c2ccc(C)cc2)c(Cl)s1 ?
GRIN3A LBD mod: 1; CRFBP-R2 agonist: 1; CRFBP-R2 block: 1; MPTP block: 0; ANO1 block: inactive; ANO1 activ: inactive

What do the screens show for `CNC(=O)N(O)C1N(NC(=O)Nc2ccccc2)C(=S)SC1(C)C` (configuration not stated)?
GRIN3A LBD mod: 0; CRFBP-R2 agonist: 0; CRFBP-R2 block: 3; MPTP block: 2; ANO1 block: inactive; ANO1 activ: inactive

What do the screens show for `COc1ccc(C(=O)Nc2nc3ccccc3s2)cc1`?
GRIN3A LBD mod: 26*; CRFBP-R2 agonist: -1; CRFBP-R2 block: -13; MPTP block: 2; ANO1 block: inactive; ANO1 activ: inactive

Results for CC(=O)Nc1sc(N/N=C/c2ccccc2)nc1-c1ccc(C)cc1 ?
GRIN3A LBD mod: 11*; CRFBP-R2 agonist: 0; CRFBP-R2 block: 6; MPTP block: 1; ANO1 block: inactive; ANO1 activ: inactive

How did Clc1ccc(Cn2ncc3c(N4CCCC4)ncnc32)cc1 do in these assays?
GRIN3A LBD mod: 0; CRFBP-R2 agonist: 1; CRFBP-R2 block: -16; MPTP block: -1; ANO1 block: inactive; ANO1 activ: inactive

How did O=C(COc1ncnc2c(Cl)cc(Cl)cc12)Nc1cc([N+](=O)[O-])ccc1Cl do in these assays?
GRIN3A LBD mod: 14*; CRFBP-R2 agonist: 2; CRFBP-R2 block: -29; MPTP block: 4; ANO1 block: inactive; ANO1 activ: inactive

What do the screens show for `Cc1ccc(S(=O)(=O)NCCC(=O)Nc2ccc(S(=O)(=O)NC(C)C)cc2)cc1`?
GRIN3A LBD mod: -2; CRFBP-R2 agonist: 0; CRFBP-R2 block: -8; MPTP block: 1; ANO1 block: inactive; ANO1 activ: inactive

How did CCCCCCN1C[C@@H](n2cc(COC(=O)c3ccccc3)nn2)[C@H](O)C[C@@H]1c1ccccc1 do in these assays?
CRFBP-R2 agonist: 2; CRFBP-R2 block: 4; MPTP block: -1

What do the screens show for `COCCN1C(=O)C(CC(=O)Nc2ccc(C(=O)O)cc2)SC1=Nc1ccccc1` (configuration not stated)?
GRIN3A LBD mod: 3; CRFBP-R2 agonist: 0; CRFBP-R2 block: 38; MPTP block: -4; ANO1 block: inactive; ANO1 activ: inactive

Results for O=[N+]([O-])c1cccc(N/N=C/c2cccc(O)c2O)c1 ?
GRIN3A LBD mod: 21*; CRFBP-R2 agonist: 0; CRFBP-R2 block: -20; MPTP block: -3; ANO1 block: inactive; ANO1 activ: inactive

High-throughput results deposited in PubChem by several laboratories.
